Values without a mark were called inactive. Calls follow the shape of the full dose curve.
assay: G protein-coupled receptor (GPCR) small molecule agonists, calcium flux assay: HEK293 wild type cell line counter screen (AID 1920065); settings: HEK293 WT calcium flux, fluorescence, agonist mode; series mostly up to 57.6 µM; activation: at the top concentration
Procedure, shortened: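 Following 18 h incubation at 37 C/5% CO2, plates got calcium dye for 1 h; compounds, ATP or DMSO were then pinned in and fluorescence followed kinetically (480/540 nm).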
% is scaled to controls: 0 for no effect and ±100 for the full control effect.

| SMILES | activation |
| --- | --- |
| O=C(O)c1cc(C(=O)O)c(C(=O)O)cc1C(=O)O | -0.111% |
| O=S(=O)(O)c1ccc(N=Nc2c(O)ccc3ccccc23)cc1 | 0.293% |
| COS(=O)(=O)C(F)(F)F | 0.0043% |
| O=C(NS(=O)(=O)/C=C/c1ccccc1)c1ccc(F)cc1Cl | -0.204% |
| CC(C)(Sc1cc(C(C)(C)C)c(O)c(C(C)(C)C)c1)Sc1cc(C(C)(C)C)c(O)c(C(C)(C)C)c1 | -0.476% [at 26.5 µM] |
| Nc1c(N=Nc2ccc(-c3ccc(N=Nc4cc(S(=O)(=O)O)c5ccccc5c4N)cc3)cc2)cc(S(=O)(=O)O)c2ccccc12 | 2.8% |
| CC(C)NCCCC1(C(N)=O)c2ccccc2-c2ccccc21 | -0.0735% [at 26.5 µM] |
| CCCCCc1ccc(N)cc1 | 1.97% |
| CC/C=C\CCOC(=O)c1ccccc1O | 0.0044% |
| CCCCCCCCCCCCCCNCCO | -0.771% [at 26.5 µM] |
| O=C1OC(O)C(C(Cl)Cl)=C1Cl (configuration not stated) | -0.577% |
| Cc1cc2c(s1)Nc1ccccc1N=C2N1CCN(C)CC1 | -0.0215% [at 26.5 µM] |
| CC1(C)CC(OC(=O)CCCCCCCCC(=O)OC2CC(C)(C)NC(C)(C)C2)CC(C)(C)N1 | 0.376% [at 11.8 µM] |
| C=CC(=O)OCCOCCOC(=O)C=C | -0.405% |
| FC(F)(F)C(F)(F)C(F)(F)C(F)(F)C(F)(F)C(F)(F)C(F)(F)C(F)(F)Br | -0.0237% [at 26.5 µM] |
| C=CC(=O)OCCOCC(CC)(COCCOC(=O)C=C)COCCOC(=O)C=C | 1.45% |
| C[C@H]1O[C@H](O[C@H]2[C@H](O)[C@@H](O)[C@@H](O[C@H]3[C@H](O)[C@@H](O)[C@H](O)O[C@@H]3CO)O[C@@H]2CO)[C@H](O)[C@@H](O)[C@@H]1N[C@H]1C=C(CO)[C@@H](O)[C@H](O)[C@H]1O | -0.522% [at 26.5 µM] |
